We go through 1 compound from ChEMBL document CHEMBL2218924, “A broad activity screen in support of a chemogenomic map for kinase signalling research and drug discovery” (Biochem J, 2013).

The target in experiment [1] is Tyrosine-protein kinase SYK (Homo sapiens) (UniProt P43405). The conditions noted are these: at 10 µM.
The target in experiment [2] is T1, Mitogen-activated protein kinase kinase kinase 7 (Homo sapiens) (UniProt O43318).
T1 sequence (whole entry): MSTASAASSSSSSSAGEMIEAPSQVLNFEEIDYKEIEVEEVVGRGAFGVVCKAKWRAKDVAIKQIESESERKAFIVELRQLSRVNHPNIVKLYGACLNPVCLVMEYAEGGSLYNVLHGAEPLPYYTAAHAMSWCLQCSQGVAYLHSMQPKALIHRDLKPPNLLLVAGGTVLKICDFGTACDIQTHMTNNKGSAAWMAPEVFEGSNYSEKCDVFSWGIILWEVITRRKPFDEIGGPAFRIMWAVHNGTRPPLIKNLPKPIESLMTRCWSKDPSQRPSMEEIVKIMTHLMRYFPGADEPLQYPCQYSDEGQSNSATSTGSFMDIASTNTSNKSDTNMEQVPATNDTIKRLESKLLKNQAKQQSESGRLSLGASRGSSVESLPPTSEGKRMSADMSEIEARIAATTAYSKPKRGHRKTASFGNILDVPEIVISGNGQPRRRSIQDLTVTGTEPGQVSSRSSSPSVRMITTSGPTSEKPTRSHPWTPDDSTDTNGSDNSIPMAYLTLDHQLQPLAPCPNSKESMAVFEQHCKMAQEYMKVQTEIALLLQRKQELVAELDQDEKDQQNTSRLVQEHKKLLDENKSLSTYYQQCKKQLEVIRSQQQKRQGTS
The conditions noted are these: at 1 µM.

Experiment [3] addresses T1, Mitogen-activated protein kinase kinase kinase 7 (Homo sapiens). The conditions noted are these: at 10 µM.
The target in experiment [4] is T2, Serine/threonine-protein kinase TAO1 (Homo sapiens) (UniProt Q7L7X3).
T2 sequence (whole entry): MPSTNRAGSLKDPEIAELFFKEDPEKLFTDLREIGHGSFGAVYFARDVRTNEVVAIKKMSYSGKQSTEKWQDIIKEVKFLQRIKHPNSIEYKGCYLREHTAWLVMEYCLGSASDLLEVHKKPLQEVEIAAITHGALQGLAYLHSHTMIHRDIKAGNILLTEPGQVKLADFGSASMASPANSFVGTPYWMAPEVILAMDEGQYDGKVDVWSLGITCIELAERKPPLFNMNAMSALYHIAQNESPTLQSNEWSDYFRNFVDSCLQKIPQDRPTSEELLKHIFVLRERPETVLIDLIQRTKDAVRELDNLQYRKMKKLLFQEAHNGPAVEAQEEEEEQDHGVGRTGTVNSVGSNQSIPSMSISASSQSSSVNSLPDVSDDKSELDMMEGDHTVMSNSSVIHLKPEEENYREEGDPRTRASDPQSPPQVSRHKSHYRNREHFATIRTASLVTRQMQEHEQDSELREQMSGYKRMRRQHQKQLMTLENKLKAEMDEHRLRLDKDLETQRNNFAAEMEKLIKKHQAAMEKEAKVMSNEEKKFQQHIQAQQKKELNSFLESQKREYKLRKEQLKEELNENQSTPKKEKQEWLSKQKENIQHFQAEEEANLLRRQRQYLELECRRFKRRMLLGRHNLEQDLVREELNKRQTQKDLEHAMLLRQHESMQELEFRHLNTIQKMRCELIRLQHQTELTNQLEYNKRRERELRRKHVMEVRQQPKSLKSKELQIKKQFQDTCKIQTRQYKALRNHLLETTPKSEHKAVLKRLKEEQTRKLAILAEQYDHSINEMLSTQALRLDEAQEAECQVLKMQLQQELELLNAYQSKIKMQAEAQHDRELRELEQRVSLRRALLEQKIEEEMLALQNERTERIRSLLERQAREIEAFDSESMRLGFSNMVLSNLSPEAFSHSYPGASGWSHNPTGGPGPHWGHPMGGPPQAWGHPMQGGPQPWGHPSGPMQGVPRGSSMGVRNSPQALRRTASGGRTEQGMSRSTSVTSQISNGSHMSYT
The conditions noted are these: at 1 µM.

Experiment [5] deals with T2, Serine/threonine-protein kinase TAO1 (Homo sapiens). The conditions noted are these: at 10 µM.
The target of experiment [6] is T3, Serine/threonine-protein kinase TAO2 (Homo sapiens) (UniProt Q9UL54).
T3 sequence (whole entry): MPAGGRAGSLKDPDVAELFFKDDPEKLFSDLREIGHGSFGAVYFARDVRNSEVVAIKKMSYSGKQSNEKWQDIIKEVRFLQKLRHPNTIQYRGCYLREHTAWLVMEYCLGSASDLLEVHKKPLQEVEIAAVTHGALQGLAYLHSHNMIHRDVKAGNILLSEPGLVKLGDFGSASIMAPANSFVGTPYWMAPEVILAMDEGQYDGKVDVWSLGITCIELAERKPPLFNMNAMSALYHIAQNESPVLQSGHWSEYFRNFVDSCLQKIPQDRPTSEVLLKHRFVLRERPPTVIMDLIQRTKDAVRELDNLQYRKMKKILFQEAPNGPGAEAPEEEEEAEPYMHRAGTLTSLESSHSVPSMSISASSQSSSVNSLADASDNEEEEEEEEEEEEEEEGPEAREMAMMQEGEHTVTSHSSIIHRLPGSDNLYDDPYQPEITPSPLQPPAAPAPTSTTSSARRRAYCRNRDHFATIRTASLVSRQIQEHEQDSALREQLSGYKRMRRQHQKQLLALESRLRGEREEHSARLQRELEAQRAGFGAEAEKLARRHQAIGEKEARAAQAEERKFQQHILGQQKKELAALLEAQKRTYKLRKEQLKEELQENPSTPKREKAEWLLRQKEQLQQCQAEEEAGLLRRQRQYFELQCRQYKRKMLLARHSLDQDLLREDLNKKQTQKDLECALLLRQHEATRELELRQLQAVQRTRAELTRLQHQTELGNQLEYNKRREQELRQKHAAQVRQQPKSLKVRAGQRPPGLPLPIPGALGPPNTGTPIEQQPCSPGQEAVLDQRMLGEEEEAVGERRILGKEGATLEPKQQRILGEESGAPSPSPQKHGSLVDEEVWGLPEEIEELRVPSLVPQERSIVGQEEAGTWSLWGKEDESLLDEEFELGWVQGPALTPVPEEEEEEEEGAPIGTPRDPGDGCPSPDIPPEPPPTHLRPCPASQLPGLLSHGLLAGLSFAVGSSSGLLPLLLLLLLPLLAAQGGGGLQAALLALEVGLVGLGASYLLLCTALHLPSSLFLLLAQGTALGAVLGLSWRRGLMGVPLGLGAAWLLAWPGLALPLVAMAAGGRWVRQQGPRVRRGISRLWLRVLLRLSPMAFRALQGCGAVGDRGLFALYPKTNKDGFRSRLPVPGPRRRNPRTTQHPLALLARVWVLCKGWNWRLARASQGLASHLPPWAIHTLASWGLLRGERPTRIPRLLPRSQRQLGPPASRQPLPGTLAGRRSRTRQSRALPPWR
The conditions noted are these: at 1 µM.

In experiment [7] the target is T3, Serine/threonine-protein kinase TAO2 (Homo sapiens). The conditions noted are these: at 10 µM.
Experiment [8] has as its target T4, Serine/threonine-protein kinase TAO3 (Homo sapiens) (UniProt Q9H2K8).
T4 sequence (whole entry): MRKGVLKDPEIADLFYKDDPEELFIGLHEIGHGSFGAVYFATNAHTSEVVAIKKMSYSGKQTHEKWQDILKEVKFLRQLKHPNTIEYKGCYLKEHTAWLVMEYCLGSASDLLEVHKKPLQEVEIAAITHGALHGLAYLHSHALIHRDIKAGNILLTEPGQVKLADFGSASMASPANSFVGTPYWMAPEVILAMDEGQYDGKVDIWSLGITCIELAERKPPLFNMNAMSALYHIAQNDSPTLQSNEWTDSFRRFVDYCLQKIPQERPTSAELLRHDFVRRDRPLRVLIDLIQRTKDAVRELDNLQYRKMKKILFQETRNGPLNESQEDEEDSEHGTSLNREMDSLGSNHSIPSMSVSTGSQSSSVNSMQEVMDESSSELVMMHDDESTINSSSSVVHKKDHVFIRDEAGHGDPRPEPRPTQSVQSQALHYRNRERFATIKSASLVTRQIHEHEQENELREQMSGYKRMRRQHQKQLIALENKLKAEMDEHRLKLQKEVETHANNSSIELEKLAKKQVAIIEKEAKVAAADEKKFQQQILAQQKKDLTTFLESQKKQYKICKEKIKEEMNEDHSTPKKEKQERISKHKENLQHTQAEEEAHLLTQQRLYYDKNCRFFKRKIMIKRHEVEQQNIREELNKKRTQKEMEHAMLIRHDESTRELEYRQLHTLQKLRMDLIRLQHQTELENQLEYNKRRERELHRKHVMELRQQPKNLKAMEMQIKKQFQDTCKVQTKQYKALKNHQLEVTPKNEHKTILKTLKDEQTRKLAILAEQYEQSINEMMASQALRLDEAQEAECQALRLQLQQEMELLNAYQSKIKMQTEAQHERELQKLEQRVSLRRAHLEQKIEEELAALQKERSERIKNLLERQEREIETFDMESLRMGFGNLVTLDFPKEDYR
The conditions noted are these: at 1 µM.

Experiment [9] addresses T4, Serine/threonine-protein kinase TAO3 (Homo sapiens). The conditions noted are these: at 10 µM.
The target in experiment [10] is T5, Serine/threonine-protein kinase TBK1 (Homo sapiens) (UniProt Q9UHD2).
T5 sequence (whole entry): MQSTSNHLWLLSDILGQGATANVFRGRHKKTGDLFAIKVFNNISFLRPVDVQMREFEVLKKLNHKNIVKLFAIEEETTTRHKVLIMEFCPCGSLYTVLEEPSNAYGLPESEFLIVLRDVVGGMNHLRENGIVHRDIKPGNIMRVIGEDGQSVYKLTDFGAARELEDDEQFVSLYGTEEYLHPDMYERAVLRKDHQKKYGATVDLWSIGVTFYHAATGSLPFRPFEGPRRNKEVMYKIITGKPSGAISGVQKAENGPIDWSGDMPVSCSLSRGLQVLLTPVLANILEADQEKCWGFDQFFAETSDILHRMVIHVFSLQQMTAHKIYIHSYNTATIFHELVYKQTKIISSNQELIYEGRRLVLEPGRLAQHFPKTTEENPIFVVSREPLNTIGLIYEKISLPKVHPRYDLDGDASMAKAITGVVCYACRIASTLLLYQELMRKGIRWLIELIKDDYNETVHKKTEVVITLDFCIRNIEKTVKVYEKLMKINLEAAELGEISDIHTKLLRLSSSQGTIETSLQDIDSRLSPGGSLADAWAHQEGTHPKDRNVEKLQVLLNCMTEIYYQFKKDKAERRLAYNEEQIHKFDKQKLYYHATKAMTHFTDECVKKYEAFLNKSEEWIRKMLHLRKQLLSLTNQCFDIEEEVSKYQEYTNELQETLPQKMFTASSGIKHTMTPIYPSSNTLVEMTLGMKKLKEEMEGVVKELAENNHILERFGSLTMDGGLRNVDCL
The conditions noted are these: at 1 µM.

For the compound `Oc1ccc(-c2nc(-c3ccc(F)cc3)c(-c3ccncc3)[nH]2)cc1`, the residual activity in experiment [1] is 100%; in experiment [2], 104%; in [3], 101%; in [4], 102%; in experiment [5], 69%; in [6] it was 106%. Besides, the residual activity in [7] amounted to 68%; in [8], 111%; in experiment [9], 84%; in experiment [10], 110%.
